Assay results as given in PubChem BioAssay AID588674 (Broad Institute, 2011).
The campaign covered roughly 360,000 compounds. About 1,800 (0.5%) were called active. This excerpt belongs to a sample that is enriched for actives. Values without a mark were called inactive.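 Rule for the calls: active = mean inhibition of at least 75% with every replicate also reaching 75%; inconclusive = mean inhibition at least 75% but some replicate below; inactive = mean inhibition below 75%.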

Assay: Shn3 3'UTR reporter decrease in osteoblasts – cell-based, Clone20 osteoblasts, firefly luciferase, set 2, Schnurri-3 inhibitor project, primary screen (AID 588674);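 note: 0% = median of neutral control wells and 100% = pilot-screen positive control compound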
Settings: Clone20 osteoblast Shn3 3'UTR firefly luciferase, 24 h; at 12.5 µM; hits give high values

| Structure (SMILES) | inhibition |
| --- | --- |
| Cc1ccc(C2CN(C)CC2C(=O)c2ccc(F)cc2)cc1 (stereo not given) | 6.66% |
| O=C(c1ccccc1)C(O)(CN1CCCCC1)c1ccccc1 (stereo not given) | 5.93% |
| Nc1ccc(C(=O)N/N=C2/CN3CCC2CC3)cc1 | -22.5% |
| Cc1ccc(N2C(=O)NC(=O)C(CCc3ccncc3)(Cc3cccc(Cl)c3Cl)C2=O)cc1 (stereo not given) | -0.01% |
| CCCCCCCCCCCCn1ccc(=N)cc1 | 90.6% (active) |
| C[C@]12CCC3C(CC[C@H]4[C@H](O)[C@H](O)CC[C@]34C)C1CCC2=O (stereo not given in full) | -16.7% |
| Cc1ccc(S(=O)(=O)N(C)c2ccc(C(=O)NCC3(N(C)C)CCCCC3)cc2)cc1 | -2.63% |
| Clc1ccc2nc3c(c(-c4ccccc4)c2c1)CNCC3 | 14.4% |
| CC(=O)OC1C2(CC3N4C(=O)C5(CO)SSC4(CC31O)C(=O)N5C)OC(C)C(C)(C)C2=O (stereo not given) | 98.1% (active) |
| CN1C2C=C(N(C(=O)c3ccc(Cl)cc3)c3ccccc3)CC1CC2 (stereo not given) | -7.65% |
| O=C1C2CCN(CC2)C1(CO)CO | -25.5% |
| CCC(C)(O)C(=O)OC1C(=O)OC2CC3C(C)=CC(=O)C(O)C3(C)C3C4(O)OCC23C1C(C)C4O (stereo not given) | 91.5% (active) |
| CCN1C(=O)C(=Cc2c(C)n(CC(=O)NCC3CCCO3)c3ccccc23)C(=O)N(CC)C1=S (stereo not given) | 1.7% |
| CCC(=O)c1ccc(OCC(=O)N2CCN(CC(=O)Nc3ccc(C)cc3)CC2)cc1 | 19.6% |
| O=C1NC(=O)C(CCc2ccccn2)(Cc2cccc(Cl)c2Cl)C(=O)N1c1ccc(Br)cc1 (stereo not given) | 13.7% |
